Assay in all cases: NCI-60 one-dose screen, 48 h (100 = growth as untreated, 0 = no growth, -100 = all killed)
Holding throughout (settings): 10 µM

For test [1], the system named is NCI-H23 lung.
In test [2] the test system is NCI-H226 lung.
In test [3] the test system is NCI-H322M lung.
In test [4] the test system is HOP-62 NSCLC.
For test [5], the system named is NCI-H460 lung.
Test [6] has as its system NCI-H522 lung.
In test [7] the test system is A549/ATCC NSCLC.
Test [8] deals with 786-0 renal.
Test [9] concerns COLO 205 colon.
The test system of test [10] is DU-145 prostate.
For test [11], the system named is K-562 leukemia.
For test [12], the system named is MDA-MB-231 breast.
Test [13] relates to RXF 393 renal.
The test system of test [14] is SF-268 CNS.
The subject of test [15] is SF-295 CNS.
The subject of test [16] is SF-539 CNS.
Test [17] deals with UACC-257 melanoma.
Test [18] concerns M14 melanoma.
For test [19], the system named is HCT-15 colon.

Molecules are shown by their SMILES. Compounds without any hit were thinned out: in the full panel of roughly 83,000, 20% have a hit.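 Results are percent growth after 48 hours of single-concentration exposure. 100 means growth as in untreated cells, lower positive values show inhibition; negative values down to -100 show cell death.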 A number with no mark means an inactive call. Calls of active or inactive are those of the source. How the source made its calls: active means growth percent below 10; inactive means the rest.

As to `c1ccc2c(c1)oc1c3cccnc3ccc21`, the growth was 86.8% in test [1]; 87.4% in test [2]; 66% in test [3]; 86.7% in test [4]; 81.6% in test [5]; 89.8% in test [6]. The growth was 94.1% in [7]; 94.4% in test [8]; 104% in [9]; 102% in test [10]; 95.8% in test [11]; 87.7% in [12]. Besides, the growth in test [13] is 94.4%; in test [14], 98.3%; in test [15] it was 105%; in test [16], 88.1%; in test [17], 101%; in test [18] it was 100%. Besides, the growth in test [19] was 95.1%.

`CCN(CC)CCN1CC(=O)Nc2cc(Cl)ccc21`: the growth in test [1] is 101%; in test [2], 95.1%; in test [3], 104%; in [4], 103%; in [5] it was 104%; in test [6] it was 92.7%. In addition, the growth in test [7] is 102%; in test [8], 115%; in test [9] it was 102%; in test [10], 120%; in test [11], 120%; in test [12], 116%. For the same molecule, the growth is 122% in test [13]; 108% in test [14]; 103% in test [15]; 105% in [16]; 102% in [17]; 93.9% in test [18]. Further, the growth in test [19] was 107%.

`COc1cc(/C=C2\CCCC3=C2N=C2SC=NN2C3c2cc(OC)c(OC)c(OC)c2)cc(OC)c1OC` (configuration not stated): the growth in test [1] is 28.9%; in [2] it was 13.6%; in test [3] it was 28.4%; in test [4], 11.8%; in test [5] it was 1.24% (active); in [6] it was 46.5%. The growth in test [7] was 13.1%; in [8] it was 32%; in test [9], 25.7%; in test [10], 8.36% (active); in test [11], 8.28% (active); in test [12] it was 2.06% (active). Moreover, the growth in test [13] is 21.7%; in [14] it was 22.9%; in test [15], 21.4%; in test [16], 5.9% (active); in [17] it was 34.3%; in [18], 9.84% (active). Moreover, the growth in [19] is 6.59% (active).

In the case of `O=C(O)c1ccc(Cl)cc1Nc1ccc(F)cc1`, the growth in [1] is 92.7%; in test [2] it was 82.3%; in test [3], 38.1%; in [4] it was 96.7%; in test [5] it was 76.8%; in test [6], 82.6%. In addition, the growth is 86.4% in test [7]; 68.6% in test [8]; 95.7% in [9]; 87.1% in test [10]; 75.4% in test [11]; 70.4% in [12]. Besides, the growth in test [13] is 92.7%; in test [14], 62.4%; in test [15] it was 73%; in [16], 93.8%; in test [17], 97.6%; in test [18] it was 77.6%. Also, the growth in test [19] was 53.7%.

In the case of `O=C(CC(NC(=O)OCc1ccccc1)C(=O)OCc1ccccc1)OCc1ccccc1` (configuration not stated), the growth is 106% in [1]; 106% in test [2]; 99% in [3]; 94% in [4]; 101% in test [5]; 89.2% in test [6]. Moreover, the growth in test [7] was 99.3%; in test [8], 106%; in [9], 99.1%; in test [10], 111%; in [11], 112%; in [12], 123%. Also, the growth in [13] is 125%; in [14], 103%; in [15], 110%; in test [16] it was 111%; in test [17], 94.2%; in test [18], 90.5%. In [19], the growth is 106%.

For the molecule `COc1ccc2c(c1)C(=O)c1c-2c(OCCN2CCCCC2)nc2ccc(OC)cc12`, the growth in [1] was 12.6%; in test [2] it was 23.9%; in test [3], 5.72% (active); in test [4] it was 24.4%; in test [5], -50.7% (active); in test [6], 25.1%. The growth is 11.6% in test [7]; 18% in test [8]; 28% in test [9]; 11.3% in [10]; 11.2% in test [11]; 66.5% in [12]. The growth was 47.3% in [13]; 28.1% in test [14]; 2.81% (active) in [15]; 20.9% in test [16]; 32.3% in [17]; 22.9% in test [18]. Moreover, the growth in test [19] is 26.2%.

On to `COc1ccc2c(c1)sc1nc(-c3ccccc3)c(-c3cccnc3)n12`, for which the growth was 88.4% in test [1]; 103% in test [2]; 113% in test [3]; 125% in [4]; 102% in test [5]; -22.7% (active) in [6]. For the same molecule, the growth is 94.1% in test [7]; 96.9% in test [8]; 128% in test [9]; 107% in test [10]; 82% in test [11]; 107% in test [12]. The growth was 103% in [13]; 111% in test [14]; 97% in [15]; 102% in test [16]; 100% in [17]; 97.7% in test [18]. The growth in [19] was 84.6%.

Regarding `COc1ccc(-c2nc3sc(C4CC4)nn3c2/C=C2/C(=O)Nc3ccc(OC)cc32)cc1`, the growth is 82% in test [1]; 63.7% in test [2]; 61.6% in test [3]; 80.9% in [4]; 77.7% in test [5]; 63.8% in [6]. The growth in [7] is 75.5%; in test [8] it was 86%; in [9] it was 88.5%; in test [10] it was 62.3%; in test [11] it was 74.3%; in [12], 58.4%. For the same molecule, the growth in [13] is 63.9%; in [14], 75.8%; in test [15], 82.8%; in test [16], 25.1%; in test [17], 55.2%; in test [18], 63.8%. Further, the growth in test [19] was 76.9%.

The record behind these values is PubChem BioAssay (NCI).
